Measurements published in PubChem BioAssay.
Activity calls are given as the source filed them.

Assays:
[1] = binders of probe aFSTL3 on microarray, primary screen, stem cell growth factor project, biochemical, small-molecule microarray, fluorescence 635/667 (AID 1064); conditions: higher = more signal;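 note: measures binding of the biotinylated anti-FSTL3 antibody to printed compounds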
[2] = binders from COS7 lysate, DM2A8 probe, primary screen, torsin A project, cell lysate, small-molecule microarray, fluorescence 635/667 (AID 1065); conditions: higher = more signal, COS7 lysate expressing mutant human TOR1A
[3] = binders of probe aFGF2 on microarray, primary screen, stem cell growth factor project, biochemical, small-molecule microarray, fluorescence 635/667 (AID 1067); conditions: higher = more signal;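 note: measures binding of biotinylated aFGF2 protein to printed compounds on slides; z-score merges feature fluorescence and signal-to-noise across triplicate slides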
[4] = binders of probe aFGF10 on microarray, primary screen, stem cell growth factor project, biochemical, small-molecule microarray, fluorescence 635/667 (AID 1071); conditions: higher = more signal;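 note: score merges 667 nm spot intensity and signal to noise from triplicate slides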
[5] = target: Neurogenic locus notch homolog protein 2 (Homo sapiens) (UniProt Q04721); assay: Notch2 binders on small-molecule microarrays, primary screen, biochemical, small-molecule microarray, 635 nm fluorescence, stem cell growth factors (AID 1073); conditions: Notch2 binding, higher = more signal
[6] = target: Pro-neuregulin-1, membrane-bound isoform (Homo sapiens) (UniProt Q02297); assay: NRG1 binders on small-molecule microarrays, primary screen, psychiatric disease protein project, biochemical, small-molecule microarray, fluorescence 635/667 (AID 1075); conditions: NRG1 binding, 635 nm fluorescence, higher = more signal;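 note: score combines 667 nm spot fluorescence with signal to noise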
[7] = test system: Neuregulin-1 EGF-like domain; assay: binders of neuregulin-1 EGF-like domain, primary screen, biochemical, small-molecule microarray, 635 nm fluorescence (AID 1081); conditions: small-molecule microarray binding, higher = more signal;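 note: binding of the protein to compounds printed on small-molecule microarray slides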
[8] = FRG1 promoter luciferase signal modulators, primary screen, FRG1 inhibition for FSHD, cell-based, C2C12 myotubes, firefly/Renilla luciferase, luminescence (AID 1084); conditions: higher = more signal, called active from +8 up or from −8 down
[9] = binders of probe aFST on microarray, primary screen, stem cell growth factor project, biochemical, small-molecule microarray, fluorescence 635/667 (AID 1086); conditions: higher = more signal;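 note: score merges 667 nm fluorescence with signal-to-noise of each printed compound spot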
[10] = binders of probe aHhip on microarray, primary screen, stem cell growth factor project, biochemical, small-molecule microarray, fluorescence 635/667 (AID 1087); conditions: higher = more signal;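 note: score merges spot fluorescence at 667nm with spot signal to noise ratio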

Chain of Neurogenic locus notch homolog protein 2 (Homo sapiens) (Q04721 whole entry, looked up, canonical isoform): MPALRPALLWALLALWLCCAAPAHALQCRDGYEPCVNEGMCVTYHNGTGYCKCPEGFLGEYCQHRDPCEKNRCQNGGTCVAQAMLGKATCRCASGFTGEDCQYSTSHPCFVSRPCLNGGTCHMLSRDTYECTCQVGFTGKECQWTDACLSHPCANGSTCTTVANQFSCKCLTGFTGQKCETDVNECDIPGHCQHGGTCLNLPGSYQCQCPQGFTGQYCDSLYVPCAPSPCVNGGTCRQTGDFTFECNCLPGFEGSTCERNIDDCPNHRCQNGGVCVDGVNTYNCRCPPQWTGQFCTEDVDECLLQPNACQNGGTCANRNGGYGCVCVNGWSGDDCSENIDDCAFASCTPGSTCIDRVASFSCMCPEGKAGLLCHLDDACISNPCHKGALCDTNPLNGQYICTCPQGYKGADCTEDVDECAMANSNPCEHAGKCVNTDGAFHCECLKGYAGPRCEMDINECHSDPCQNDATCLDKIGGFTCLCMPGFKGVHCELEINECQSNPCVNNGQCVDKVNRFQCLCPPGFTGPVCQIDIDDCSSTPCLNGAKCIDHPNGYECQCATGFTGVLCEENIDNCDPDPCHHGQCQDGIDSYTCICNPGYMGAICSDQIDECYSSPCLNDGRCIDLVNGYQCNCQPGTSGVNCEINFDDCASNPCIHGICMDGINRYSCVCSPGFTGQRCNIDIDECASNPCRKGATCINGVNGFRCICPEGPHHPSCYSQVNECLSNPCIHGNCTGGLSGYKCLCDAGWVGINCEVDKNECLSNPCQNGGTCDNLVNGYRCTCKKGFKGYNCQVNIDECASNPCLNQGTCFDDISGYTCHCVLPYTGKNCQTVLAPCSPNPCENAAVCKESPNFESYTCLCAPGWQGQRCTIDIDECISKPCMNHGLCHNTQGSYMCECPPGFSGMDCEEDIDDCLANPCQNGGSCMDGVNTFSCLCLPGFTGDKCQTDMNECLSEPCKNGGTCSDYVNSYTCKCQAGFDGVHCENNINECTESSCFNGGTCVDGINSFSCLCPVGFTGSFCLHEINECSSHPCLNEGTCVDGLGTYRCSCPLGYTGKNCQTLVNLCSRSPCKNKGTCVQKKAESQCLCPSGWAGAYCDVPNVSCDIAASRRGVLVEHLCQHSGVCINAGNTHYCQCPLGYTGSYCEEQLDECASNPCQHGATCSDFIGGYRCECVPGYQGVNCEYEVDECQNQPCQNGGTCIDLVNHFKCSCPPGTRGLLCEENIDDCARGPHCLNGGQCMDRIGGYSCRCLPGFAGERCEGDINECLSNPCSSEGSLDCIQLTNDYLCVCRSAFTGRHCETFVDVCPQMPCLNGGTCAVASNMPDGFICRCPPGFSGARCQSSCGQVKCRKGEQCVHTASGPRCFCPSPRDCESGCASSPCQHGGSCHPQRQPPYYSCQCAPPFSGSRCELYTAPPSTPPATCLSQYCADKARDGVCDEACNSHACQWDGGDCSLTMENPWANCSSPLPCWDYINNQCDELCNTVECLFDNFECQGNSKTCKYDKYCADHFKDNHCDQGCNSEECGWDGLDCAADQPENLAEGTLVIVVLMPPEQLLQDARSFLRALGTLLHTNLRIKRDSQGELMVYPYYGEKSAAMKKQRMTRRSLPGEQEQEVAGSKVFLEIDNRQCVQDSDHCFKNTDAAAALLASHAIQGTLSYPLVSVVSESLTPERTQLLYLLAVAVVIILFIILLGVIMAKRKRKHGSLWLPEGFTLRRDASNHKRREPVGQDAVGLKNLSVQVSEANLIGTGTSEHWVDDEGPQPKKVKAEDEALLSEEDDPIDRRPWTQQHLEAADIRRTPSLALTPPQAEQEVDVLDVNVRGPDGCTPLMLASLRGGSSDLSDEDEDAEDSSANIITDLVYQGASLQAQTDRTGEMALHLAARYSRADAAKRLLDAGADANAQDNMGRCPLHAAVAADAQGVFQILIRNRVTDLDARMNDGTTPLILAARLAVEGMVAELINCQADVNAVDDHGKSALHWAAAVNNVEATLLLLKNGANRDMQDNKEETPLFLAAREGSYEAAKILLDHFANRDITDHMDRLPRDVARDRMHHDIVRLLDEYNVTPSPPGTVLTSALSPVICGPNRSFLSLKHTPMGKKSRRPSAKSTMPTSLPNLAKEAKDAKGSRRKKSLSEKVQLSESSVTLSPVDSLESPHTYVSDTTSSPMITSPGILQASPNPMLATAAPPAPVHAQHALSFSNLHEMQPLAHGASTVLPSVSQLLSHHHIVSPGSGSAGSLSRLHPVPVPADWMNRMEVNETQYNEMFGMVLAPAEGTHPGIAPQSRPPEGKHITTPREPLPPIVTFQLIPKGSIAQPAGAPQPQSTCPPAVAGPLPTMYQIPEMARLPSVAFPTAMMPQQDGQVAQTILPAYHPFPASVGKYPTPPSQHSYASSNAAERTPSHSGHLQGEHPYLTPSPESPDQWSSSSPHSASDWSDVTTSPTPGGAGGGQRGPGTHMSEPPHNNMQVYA
Chain of Pro-neuregulin-1, membrane-bound isoform (Homo sapiens) (Q02297 whole entry, looked up, the tested form may be a part, canonical isoform): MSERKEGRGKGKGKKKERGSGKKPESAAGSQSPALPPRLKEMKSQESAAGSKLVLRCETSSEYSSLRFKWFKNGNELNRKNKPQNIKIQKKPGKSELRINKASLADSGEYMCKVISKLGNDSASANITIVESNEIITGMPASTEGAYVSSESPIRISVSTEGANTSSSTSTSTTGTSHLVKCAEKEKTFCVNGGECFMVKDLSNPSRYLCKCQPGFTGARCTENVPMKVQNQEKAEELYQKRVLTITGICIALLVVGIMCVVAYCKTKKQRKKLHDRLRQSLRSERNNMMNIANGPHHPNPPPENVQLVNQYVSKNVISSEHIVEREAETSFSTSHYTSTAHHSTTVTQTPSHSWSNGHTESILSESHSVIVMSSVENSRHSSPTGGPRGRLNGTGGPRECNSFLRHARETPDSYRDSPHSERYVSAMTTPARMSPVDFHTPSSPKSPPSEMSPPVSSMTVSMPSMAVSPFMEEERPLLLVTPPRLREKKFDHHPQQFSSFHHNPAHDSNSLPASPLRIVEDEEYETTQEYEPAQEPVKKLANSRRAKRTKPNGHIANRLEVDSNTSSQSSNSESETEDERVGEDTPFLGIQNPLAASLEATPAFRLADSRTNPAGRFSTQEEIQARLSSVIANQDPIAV

Row | SMILES | composite z-score [1] | composite z-score [2] | composite z-score [3] | composite z-score [4] | composite z-score [5] | composite z-score [6] | composite z-score [7] | z-score [8] | composite z-score [9] | composite z-score [10]
1 | CCOC(=O)C[C@H]1[C@H](OC(=O)Cc2ccc3c(c2)OCO3)[C@@H](NC(=O)Cc2ccc(OC)cc2)c2cc(OCCCO)ccc2N1C(=O)Cc1ccc(OC)cc1 | -0.199 | 0.225 | -0.128 | 0.209 | 0.121 | 0.007 | 0.501 | -3.1 (inactive) | 0.255 | 0.132
2 | CC(C)=C1C(=O)C(c2ccccc2)=C2CN3C(=O)N(CCc4ccccc4)C(=O)[C@]3(C)[C@H]21 | 0.532 | -0.0272 | 0.15 | 0.265 | 1.26 | 1.81 | 1.07 | 0.863 (inactive) | 0.64 | -0.0346
3 | CCCCC(O)C1C=CC2C(=O)N(c3ccccc3)C(=O)C2N1Nc1ccc(C#N)cc1 (stereo not given) | 0.805 | -0.472 | -0.074 | 0.226 | 1.27 | 1.9 | 1.41 | 0.662 (inactive) | 0.941 | -0.112
4 | CCCCCCc1nc(Cc2cc(OC)c(OC)c(OC)c2)cc2c1[Si](C(C)C)(C(C)C)O[C@H]2c1ccccc1 | -0.557 | 0.251 | -0.0599 | 0.0804 | 0.191 | -0.0387 | -0.712 | -0.361 (inactive) | 0.0506 | 0.0677
5 | COCCOC(=O)N1C(=O)[C@@]2(c3cc(C#CCCO)ccc31)[C@H](c1ccc(OCCO)cc1)N1[C@H](c3ccccc3)[C@H](c3ccccc3)OC(=O)[C@H]1[C@@H]2C(=O)N1CCCCCCC1 | 3.17 | 1.15 | 0.487 | 1.08 | 1.37 | 1.65 | 1.16 | 0.278 (inactive) | 2.65 | 3.2
6 | C=C(CCCC)/C(=C/C[C@H](OC(C)=O)c1cccc(OCCO)c1)c1cnc2ccccc2c1 | 0.243 | -0.194 | -0.116 | 0.0835 | 0.16 | -0.0759 | 0.244 | -0.45 (inactive) | -0.381 | -0.0994
7 | CCCCC(=C=CC[C@H](O)c1ccc(CO)o1)CCO | -0.388 | 1.03 | -0.109 | 0.0582 | 0.165 | 1.75 | 1.2 | 0.0699 (inactive) | 0.0508 | 0.0373
8 | CC(=O)c1ccc(C(O)C2C=CC3C(=O)N(c4ccccc4)C(=O)C3N2Nc2ccc(C(C)C)cc2)cc1 (stereo not given) | 0.305 | -0.152 | -0.0226 | 0.897 | 1.37 | 1.55 | 1.09 | 0.59 (inactive) | 1.51 | -0.106
9 | CC(C)(C)N1CC=CC23O[C@@H]4/C=C\CCCOC(=O)C4[C@H]2C(=O)N(CCCO)[C@@H]3C1=O (stereo not given in full) | 0.164 | -0.496 | -0.203 | -0.147 | -0.864 | 1.07 | 1.1 | 0.502 (inactive) | -0.582 | -0.286
10 | COCCOC(=O)N1C(=O)[C@@]2(c3cc(C#CCNC(N)=O)ccc31)[C@H](C(=O)Nc1nc3ccccc3s1)[C@H]1C(=O)O[C@H](c3ccccc3)[C@H](c3ccccc3)N1[C@@H]2c1ccccc1OCCO | -0.35 | 0.578 | -0.0569 | 0.475 | 0.809 | 0.257 | 0.635 | 0.36 (inactive) | 0.71 | -0.102
11 | Cc1ccc(S[C@]2(C(=O)NCCCN(C)C)CC(=O)N(C3Cc4ccccc4C3)[C@@H]2c2ccc(CO)cc2I)cc1 | 0.533 | -0.602 | -0.0281 | -0.25 | 0.0374 | 1.88 | 0.522 | -0.967 (inactive) | 0.404 | -0.0373
12 | CC1CC/C=C\[C@H]2OC34C=CCN(Cc5ccccc5)C(=O)[C@H]3N(CCCCCCO)C(=O)[C@@H]4C2C(=O)O1 (stereo not given in full) | 0.261 | 0.96 | -0.116 | -0.994 | -0.763 | 1.91 | 1.19 | -0.1 (inactive) | -0.696 | -0.226
13 | O=C1C2C=CC(C(O)c3ccc([N+](=O)[O-])cc3)N(Nc3ccccc3F)C2C(=O)N1c1ccccc1 (stereo not given) | 0.484 | 0.173 | -0.0172 | 0.438 | 1.12 | 1.6 | 1.29 | -0.101 (inactive) | 0.883 | -0.163
14 | CCOC(=O)C1=CC[C@@H](c2ccc(OC)cc2)N(S(=O)(=O)c2ccc(C)cc2)[C@H]1c1ccc(C)cc1 | -0.208 | -0.236 | -0.062 | 0.584 | 1.52 | 0.46 | 1.05 | 0.0599 (inactive) | 1.11 | -0.0618
15 | CC(C)C[C@@H]1NC(=O)[C@@H]2C[C@H](C(=O)NCCCCCCNC(=O)CS)[C@H](c3cccc(OCCO)c3)N2C1=O | -0.514 | 1.05 | 0.0379 | 0.968 | 1.34 | 1.21 | 1.39 | 0.509 (inactive) | 0.756 | -0.069
16 | CC1CC/C=C\[C@H]2OC34C=CCN(C(C)(C)C)C(=O)[C@H]3N(CCCO)C(=O)[C@@H]4C2C(=O)O1 (stereo not given in full) | 0.142 | -0.0052 | -0.0063 | 0.716 | -0.858 | 0.647 | 1.28 | -0.281 (inactive) | 0.182 | -0.169
17 | CO[C@H]1O[C@H](CO)[C@@H](OC(=O)Nc2ccccc2-c2ccccc2)[C@H](OC(=O)Nc2ccccc2)[C@H]1OC(=O)Nc1ccccc1 | 0.164 | 0.514 | -0.0067 | 1.25 | 1.48 | 1.55 | 1.33 | 1.66 (inactive) | 0.941 | -0.0237
18 | COCCOC(=O)N1C(=O)[C@@]2(c3cc(C#CCC(C(=O)OC)C(=O)OC)ccc31)[C@H](C(N)=O)[C@H]1C(=O)O[C@H](c3ccccc3)[C@H](c3ccccc3)N1[C@@H]2c1ccc(O)cc1 | -0.291 | 0.79 | 0.015 | 1.2 | 1.57 | 1.6 | 1.23 | 3.78 (inactive) | 0.838 | 0.0768
19 | [N-]=[N+]=Nc1ccccc1[C@@H]1OC(c2ccc(OCCCO)cc2)=N[C@]1(Cc1ccccc1)C(=O)NCCN1CCOCC1 | -0.0258 | 2.32 | -0.001 | 0.916 | 1.21 | -0.238 | 1.33 | -0.906 (inactive) | 1.26 | 0.24
20 | COC(=O)C(CC#Cc1ccc2c(c1)[C@]1(C(=O)N2)[C@H](c2ccccc2OCCO)N2[C@H](c3ccccc3)[C@H](c3ccccc3)OC(=O)[C@H]2[C@@H]1C(=O)N1CCc2cc(OC)c(OC)cc2C1)C(=O)OC | -0.152 | 0.179 | -0.0087 | 0.382 | 1.15 | 0.834 | 1.3 | -1.14 (inactive) | 0.383 | -0.374
21 | CC(C)C[C@H]1NC(=O)C([C@@H](C)OCc2ccccc2)NC(=O)[C@@]23C(=O)N[C@@H](Cc4ccccc4)C2[C@H](C)[C@@]2(C)O[C@H]2C3/C=C/C/C=C\CNC1=O (stereo not given in full) | -0.61 | 0.583 | -0.0712 | 0.775 | 0.831 | 1.21 | 1.06 | 2.71 (inactive) | 0.517 | 3.36
22 | O=C1[C@H]2C=C(I)[C@H](C[C@@H]2c2ccccc2)[C@@]12CO2 | -0.372 | -0.0809 | -0.104 | -0.142 | 0.0878 | -0.165 | -0.507 | 1.55 (inactive) | 0.281 | -0.214
23 | CN1C(=O)C2C(C1=O)C1C=C(c3ccc(CO)cc3)C2C(C2CC2)N1C (stereo not given) | -0.23 | 0.388 | -0.0932 | 0.0656 | -0.337 | 1.16 | 0.811 | 0.0916 (inactive) | -0.176 | 0.0749
24 | CN(C)CCCC[C@@H]1NC(=O)[C@@H]2C[C@H](C(=O)NCCCCCCNC(=O)CS)[C@H](c3ccc(O)cc3)N2C1=O | -0.195 | 0.991 | -0.0959 | 0.204 | 0.262 | 0.133 | 0.975 | 0.133 (inactive) | -0.114 | -0.0645
25 | CCN(CC)c1ccc(N2CC=CC34O[C@@H]5C=CCCOC(=O)C5[C@H]3C(=O)N(C(C)CO)[C@@H]4C2=O)cc1 (stereo not given in full) | 0.221 | 0.864 | -0.0627 | -0.227 | -0.371 | 0.415 | 1.36 | 0.725 (inactive) | -0.0426 | -0.34
26 | O=C(NC1CC1)[C@@H]1c2ccccc2C(=O)N(Cc2ccc(OC(F)(F)F)cc2)[C@H]1c1ccc(CO)cc1 | 0.0273 | 0.314 | -0.0418 | -0.0789 | 0.354 | 1.38 | 0.793 | -0.859 (inactive) | 0.0427 | -0.0994
27 | C[N+](C)(C)CCCC[C@@H]1NC(=O)[C@H]2C[C@@H](C(=O)NCCCCCNC(=O)CS)[C@@H](c3cccc(OCCO)c3)N2C1=O | -0.121 | 0.348 | -0.102 | 0.0107 | -0.324 | 1.5 | 0.785 | -0.474 (inactive) | 0.0685 | 0.0373
28 | CN(C)C(=O)[C@@]1(Cc2ccccc2CN=[N+]=[N-])COC(c2ccc(OCCCO)cc2)=N1 | 0.695 | -0.445 | -0.085 | -0.0663 | 0.0696 | 1.63 | 1.1 | -2.47 (inactive) | 0.681 | -0.134
